Assay [1] addresses Lysosomal acid glucosylceramidase (Homo sapiens) (UniProt P04062). The experiment in a line: Glucocerebrosidase-p2 (AID 348; in the data active = potency below about 10 µM; note: potency is the fitted concentration of half-maximal effect). As to conditions: purified GBA, blue fluorogenic substrate, 40 min. An outline of the steps: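 Compounds titrated from 0.6 nM upwards against 0.2 nM enzyme in pH 5.9 citric acid/KH2PO4, taurocholate, tween-20; blue fluorogenic substrate 80 uM, 40 min room temperature, stopped and read Ex 365/Em 440 for AC50.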

Assay [2] is described as follows: AP1 Signaling Pathway (AID 357).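 Note: ME-180 reporter cells stimulated with EGF at its EC50 level; % is set by controls: 0 for no effect and ±100 for the full control effect.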 As to conditions: ME-180 AP-1-bla reporter, EGF-induced, beta-lactamase ratio, 5 h; at 7.69 µM (top of the series) unless noted. The gist of the method: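 First, ME-180 AP-1-bla cells were cultured overnight at 37 °C in low-serum Opti-MEM. Next, titrated compounds with EC50 EGF were incubated 5 hours. Finally, CCF4 was added for 2.5 hours and the 460/530 nm ratio recorded.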

For assay [3], the target named is Cytochrome P450 1A2 (Homo sapiens) (UniProt P05177). Nature of the assay: p450-cyp1a2 (AID 410; calls by dose curve; note: potency is the fitted concentration of half-maximal effect;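 for activity change, negative = inhibition: -100% = full effect of reference inhibitor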). As to conditions: recombinant CYP1A2, luciferin-ME demethylation, luminescence; series mostly up to 57 µM. An outline of the steps:
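Luminescent readout of luciferin formed from Luciferin-ME by human CYP1A2; data normalized against complete inhibition by 57 uM furafylline. Enzyme 20nM, substrate 100uM at Km, 100mM KPO4 buffer, 60 min reaction at room temperature.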

A short description of assay [4]: NFAT Signaling Pathway (AID 444).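 Note: carbachol stimulus at about its EC50 of 1 µM final; % is set by controls: 0 for no effect and ±100 for the full control effect.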 As to conditions: Jurkat NFAT-bla M1, carbachol, beta-lactamase ratio, 5 h; at 7.69 µM (top of the series) unless noted. The gist of the method:
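Read-out: CCF4 FRET ratio (460 nm/530 nm) after 1 h RT dye loading, used for %activity and AC50 from titration series. Cells: Jurkat NFAT-β-lactamase/M1 line, treated with compound plus 1 uM carbachol for 5 h, 37 °C.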

The nature of assay [5]: Stat Signaling Pathway (AID 446).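 Note: ME-180 cervical cancer cells given 40 pM IL-6 alongside compound; SIE-controlled beta-lactamase reporter measured as 460/530 nm FRET emission ratio; % is set by controls: 0 for no effect and ±100 for the full control effect.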 As to conditions: ME-180 (cervical carcinoma) SIE beta-lactamase reporter, IL-6 stimulated, 5 h; at 7.69 µM (top of the series) unless noted. An outline of the steps:
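IL-6/STAT signaling read in ME-180 cells via an SIE beta-lactamase reporter. Stimulus was 40 pM IL-6 (its AC50) for 5 hrs, so both activation and inhibition register.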

The target of assay [6] is Glucocorticoid receptor (Homo sapiens) (UniProt P04150). Nature of the assay: GR-EFC Redistribution (AID 451; calls by dose curve; note: potency is the fitted concentration of half-maximal effect). As to conditions: CHO-K1 GR-EFC translocation, beta-gal luminescence, 2 h. The gist of the method:
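Translocation of GR-ED fusion to nuclear EA restores b-gal, read by luminescence after 1 h room-temperature detection. Engineered CHO-K1 biosensor cells, 1,000/well, exposed 2 h at 37 C to titrations up to 46 uM final.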

Assay [7] deals with Mitogen-activated protein kinase 10 (Mus musculus) (UniProt Q61831). The experiment in a line: JNK3 AlphaScreen Assay (AID 530).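 Note: kinase came from lysate of stimulated human HepG2 cells; signal reports phosphorylation of biotinylated GST-cJun 1-79 at Ser73 with 10 µM ATP; % is set by controls: 0 for no effect and ±100 for the full control effect.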 As to conditions: JNK3 lysate, c-Jun phosphorylation; series mostly up to 57.1 µM. The gist of the method: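 Compound titrations were preincubated 15 minutes at room temperature with substrate, antibody and pre-activated JNK3-containing HepG2 lysate. Reactions were started with 10 uM ATP and stopped with EDTA-containing bead buffer for AlphaScreen detection.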
In general terms: Bead proximity is the source of the signal in Alpha formats.

For assay [8], the target named is 3',5'-cyclic-AMP phosphodiesterase 4B (Homo sapiens) (UniProt Q07343). The experiment in a line: qHTS Assay for Inhibitors of PDE-IV (AID 607; active = well fitted activation curve with a large enough effect in the main read-out, with a control signal flat, not every such curve was filed as active; note: % of control where 0% means no effect). As to conditions: HEK293 ACTOne CNG channel cells, membrane potential fluorescence; series mostly up to 22.9 µM. The gist of the method: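 Live HEK293 cells with a modified cyclic nucleotide-gated (CNG) channel report intracellular cAMP via membrane-potential dye fluorescence (ex 535/em 590 nm). Endogenous PDE-IV was targeted. Compounds were tested at up to 22.9 uM final; RO 20-1724 100 uM served as control.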
Chain of 3',5'-cyclic-AMP phosphodiesterase 4B (Homo sapiens) (Q07343 whole entry, looked up): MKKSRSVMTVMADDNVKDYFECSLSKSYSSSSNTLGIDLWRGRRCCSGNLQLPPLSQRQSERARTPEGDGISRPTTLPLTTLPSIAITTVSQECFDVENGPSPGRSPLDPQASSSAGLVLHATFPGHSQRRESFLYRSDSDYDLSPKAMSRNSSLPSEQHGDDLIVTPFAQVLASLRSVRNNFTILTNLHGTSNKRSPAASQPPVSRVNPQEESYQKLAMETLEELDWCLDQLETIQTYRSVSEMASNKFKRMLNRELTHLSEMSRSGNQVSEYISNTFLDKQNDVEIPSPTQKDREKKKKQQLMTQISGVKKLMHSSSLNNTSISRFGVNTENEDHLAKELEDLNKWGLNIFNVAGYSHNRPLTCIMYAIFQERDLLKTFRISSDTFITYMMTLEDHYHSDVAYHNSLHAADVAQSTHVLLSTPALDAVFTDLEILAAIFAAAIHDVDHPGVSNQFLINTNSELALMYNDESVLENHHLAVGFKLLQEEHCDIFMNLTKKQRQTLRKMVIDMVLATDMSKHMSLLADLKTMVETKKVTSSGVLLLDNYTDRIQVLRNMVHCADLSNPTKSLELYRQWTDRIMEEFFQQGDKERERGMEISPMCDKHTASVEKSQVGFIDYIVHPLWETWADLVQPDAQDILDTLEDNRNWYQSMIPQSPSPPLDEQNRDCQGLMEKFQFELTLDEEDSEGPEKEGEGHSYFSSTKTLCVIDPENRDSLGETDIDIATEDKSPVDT
(In general: Quantitative high-throughput screening tests each substance at several concentrations.)

The target in assay [9] is Cytochrome P450 3A4 (Homo sapiens) (UniProt P08684). The experiment in a line: qHTS Assay for Activators of Cytochrome P450 3A4 (AID 885; active = well fitted curve in the direction sought with a large enough effect; an effect the other way counts as inactive or inconclusive; note: nearly all actives have a fitted effect of over 65% in size). As to conditions: recombinant CYP3A4, Luciferin-PPXE luminescence, 60 min; series mostly up to 57.1 µM. An outline of the steps: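 Quantitative HTS format: compounds preincubated with 20nM human CYP3A4 and Luciferin-PPXE substrate at KM, reaction started by NADPH regeneration, stopped after 60 min, luciferase luminescence read 20 min later.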
Chain of Cytochrome P450 3A4 (Homo sapiens) (P08684 whole entry, looked up): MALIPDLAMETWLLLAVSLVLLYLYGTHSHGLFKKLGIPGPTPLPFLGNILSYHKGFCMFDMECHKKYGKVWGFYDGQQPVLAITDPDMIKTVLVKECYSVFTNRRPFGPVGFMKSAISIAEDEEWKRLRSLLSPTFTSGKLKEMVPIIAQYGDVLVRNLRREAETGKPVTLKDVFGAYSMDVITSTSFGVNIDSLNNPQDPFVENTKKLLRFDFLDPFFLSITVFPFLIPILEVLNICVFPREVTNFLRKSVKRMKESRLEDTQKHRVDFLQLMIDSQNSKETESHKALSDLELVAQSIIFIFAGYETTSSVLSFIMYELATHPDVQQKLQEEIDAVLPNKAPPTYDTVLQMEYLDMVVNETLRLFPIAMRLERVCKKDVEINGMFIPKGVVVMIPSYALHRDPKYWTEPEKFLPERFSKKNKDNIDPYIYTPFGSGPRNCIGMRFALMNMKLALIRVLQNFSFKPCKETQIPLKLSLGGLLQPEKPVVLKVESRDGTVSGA

A short description of assay [10]: qHTS Assay for Lipid Storage Modulators (AID 1519; calls by dose curve). As to conditions: Drosophila S3 cells, BODIPY lipid droplet/cell ratio, laser cytometry, cells loaded with oleic acid; for activity change, negative = inhibition: at 57.5 µM (top of the series). The gist of the method:
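Cells seeded at 5,000 per well were treated with compounds over a concentration series and loaded with oleic acid (400 uM, as added). Lipid droplet fluorescence (488 nm excitation, 500-530 nm channel) was read by laser-scanning cytometry and normalized to 20 uM Triacsin C.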

Assay [11] is described as follows: Primary qHTS for small molecule stabilizers of the endoplasmic reticulum resident proteome: Secreted ER Calcium Modulated Protein (SERCaMP) assay (AID 1508630; active = well fitted curve in the direction sought with a large enough effect; an effect the other way counts as inactive or inconclusive; note: % is set by controls: 0 for no effect and ±100 for the full control effect). As to conditions: SH-SY5Y GLuc-SERCaMP (Gaussia luciferase released on ER calcium loss) secretion, thapsigargin, luminescence; series mostly up to 38.4 µM. The gist of the method:
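GLuc-SERCaMP-expressing SH-SY5Y cells, pretreated 16 h with compound, are challenged with thapsigargin to empty ER calcium stores; after 4 h, coelenterazine is added directly to the medium and luminescence is imaged.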

Assay [12] deals with Cytochrome P450 3A4 (Homo sapiens) (UniProt P08684). The experiment in a line: qHTS Assay for Inhibitors and Substrates of Cytochrome P450 3A4 (AID 884; active = well fitted curve in the direction sought with a large enough effect; an effect the other way counts as inactive or inconclusive; note: potency is the fitted concentration of half-maximal effect; nearly all actives have a fitted effect of over 50% in size). As to conditions: recombinant CYP3A4, Luciferin-PPXE luminescence; series mostly up to 57.1 µM. An outline of the steps: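 20 nM human CYP3A4 with 25 uM Luciferin-PPXE (at KM) in 200 mM KPO4, preincubated 10 min with compound; NADPH regeneration started a 60 min RT reaction. Luciferin detected by luminescence, normalized to 57 uM ketoconazole as full inhibition.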

Assay [13] has as its target Cytochrome P450 2C19 (Homo sapiens) (UniProt P33261). Nature of the assay: qHTS Assay for Inhibitors and Substrates of Cytochrome P450 2C19 (AID 899; active = well fitted curve in the direction sought with a large enough effect; an effect the other way counts as inactive or inconclusive; note: potency is the fitted concentration of half-maximal effect; nearly all actives have a fitted effect of over 60% in size). As to conditions: recombinant CYP2C19, luciferin-H EGE luminescence; series mostly up to 57.1 µM. The gist of the method:
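5nM enzyme + 10uM Luciferin-H EGE (=KM), 50mM KPO4; cpd pin-transferred, 10 min 37C; NADPH regen, 60 min 37C; stopped w/ luciferin detection reagent, 20 min; luminescence. Normalized to 57uM ketoconazole (AC100).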

[14] abbreviates: measured here: cell count channel max response.
Where [15] appears, read: measured here: lipid channel max response.

Records with an inconclusive call do not appear. Active and inactive are the calls of the source. Unless noted, calls come from the whole dose curve; as a rule, active = well fitted curve in either direction with a large enough effect (not every such curve was filed as active); inconclusive = small, poorly fitted or top-dose-only effect, or another doubt; inactive = flat fitted curve, though single readings scatter.

Chain of Glucocorticoid receptor (Homo sapiens) (P04150 whole entry, looked up, the tested form may be a part): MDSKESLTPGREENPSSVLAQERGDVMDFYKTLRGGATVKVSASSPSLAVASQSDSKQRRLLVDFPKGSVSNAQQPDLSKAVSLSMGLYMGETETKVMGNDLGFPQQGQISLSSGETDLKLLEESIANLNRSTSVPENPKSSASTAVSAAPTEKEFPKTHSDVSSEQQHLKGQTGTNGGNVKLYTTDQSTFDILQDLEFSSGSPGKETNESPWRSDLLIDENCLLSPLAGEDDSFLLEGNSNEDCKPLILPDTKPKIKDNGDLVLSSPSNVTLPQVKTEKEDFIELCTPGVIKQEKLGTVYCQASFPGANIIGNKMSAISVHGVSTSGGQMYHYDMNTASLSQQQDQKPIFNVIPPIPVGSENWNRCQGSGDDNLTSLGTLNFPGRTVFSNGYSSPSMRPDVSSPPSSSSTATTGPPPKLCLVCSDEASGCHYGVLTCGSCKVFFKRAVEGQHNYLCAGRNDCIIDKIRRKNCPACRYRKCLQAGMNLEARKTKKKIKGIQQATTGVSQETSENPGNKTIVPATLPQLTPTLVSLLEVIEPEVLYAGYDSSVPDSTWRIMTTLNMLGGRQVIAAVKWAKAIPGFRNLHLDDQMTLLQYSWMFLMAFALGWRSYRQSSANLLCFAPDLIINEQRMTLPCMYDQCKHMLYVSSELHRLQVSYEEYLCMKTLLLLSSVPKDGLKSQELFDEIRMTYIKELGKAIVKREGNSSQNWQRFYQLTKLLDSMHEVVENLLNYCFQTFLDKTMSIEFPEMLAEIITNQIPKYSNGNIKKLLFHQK
Chain of Lysosomal acid glucosylceramidase (Homo sapiens) (P04062 whole entry, looked up): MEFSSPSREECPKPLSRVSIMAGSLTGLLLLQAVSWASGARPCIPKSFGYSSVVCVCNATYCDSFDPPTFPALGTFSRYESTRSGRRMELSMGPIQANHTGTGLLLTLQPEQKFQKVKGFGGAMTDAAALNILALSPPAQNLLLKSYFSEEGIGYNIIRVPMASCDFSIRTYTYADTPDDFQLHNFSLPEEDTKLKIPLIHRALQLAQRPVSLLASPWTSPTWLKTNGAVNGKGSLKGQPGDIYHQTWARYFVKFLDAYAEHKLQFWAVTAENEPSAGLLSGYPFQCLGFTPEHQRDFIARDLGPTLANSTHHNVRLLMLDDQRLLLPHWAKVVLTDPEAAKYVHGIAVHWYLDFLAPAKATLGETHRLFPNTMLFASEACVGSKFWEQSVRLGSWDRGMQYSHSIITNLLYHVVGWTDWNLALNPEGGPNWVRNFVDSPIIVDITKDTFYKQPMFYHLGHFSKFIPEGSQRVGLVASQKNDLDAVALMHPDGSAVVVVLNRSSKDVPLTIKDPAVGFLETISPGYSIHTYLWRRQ
Chain of Cytochrome P450 1A2 (Homo sapiens) (P05177 whole entry, looked up): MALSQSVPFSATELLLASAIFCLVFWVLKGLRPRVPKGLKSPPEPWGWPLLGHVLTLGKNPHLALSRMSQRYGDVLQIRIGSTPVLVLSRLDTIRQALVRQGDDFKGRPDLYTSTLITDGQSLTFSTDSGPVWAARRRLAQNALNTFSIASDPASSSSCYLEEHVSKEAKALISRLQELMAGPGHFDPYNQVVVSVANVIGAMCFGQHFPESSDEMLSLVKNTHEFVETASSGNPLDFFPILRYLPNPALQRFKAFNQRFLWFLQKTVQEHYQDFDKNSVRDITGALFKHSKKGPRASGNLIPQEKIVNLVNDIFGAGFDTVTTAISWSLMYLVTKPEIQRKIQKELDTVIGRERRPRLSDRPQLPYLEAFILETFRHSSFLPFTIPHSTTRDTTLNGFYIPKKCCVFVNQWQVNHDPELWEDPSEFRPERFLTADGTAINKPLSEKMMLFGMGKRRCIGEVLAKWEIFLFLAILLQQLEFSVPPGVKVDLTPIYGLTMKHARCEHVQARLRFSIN
Chain of Cytochrome P450 2C19 (Homo sapiens) (P33261 whole entry, looked up): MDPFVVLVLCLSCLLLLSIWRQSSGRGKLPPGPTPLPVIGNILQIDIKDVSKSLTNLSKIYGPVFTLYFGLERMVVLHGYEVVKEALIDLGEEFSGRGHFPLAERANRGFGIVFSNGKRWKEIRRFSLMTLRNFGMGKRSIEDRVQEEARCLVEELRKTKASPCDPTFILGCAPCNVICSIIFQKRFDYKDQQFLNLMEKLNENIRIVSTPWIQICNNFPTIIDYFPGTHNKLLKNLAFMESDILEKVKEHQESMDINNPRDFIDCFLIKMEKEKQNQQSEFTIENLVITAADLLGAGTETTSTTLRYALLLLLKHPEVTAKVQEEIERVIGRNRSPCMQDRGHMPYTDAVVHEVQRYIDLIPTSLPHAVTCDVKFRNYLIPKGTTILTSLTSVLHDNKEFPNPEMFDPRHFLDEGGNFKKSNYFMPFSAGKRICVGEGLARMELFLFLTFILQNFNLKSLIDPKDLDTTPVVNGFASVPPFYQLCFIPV

Consider `Cn1cccc1C(=O)N1CCC[C@@]2(CCN(c3ccccn3)C2)C1`, for which the Potency in assay [1] was > 11.4 µM (inactive); in assay [3], 31.6 µM (active); in assay [6], > 46 µM (inactive). Also, the activity change, negative = inhibition was 0.459% (inactive) in assay [2], -3.64% (inactive) in assay [4] and 4.31% (inactive) in assay [10]. Besides, the activity, negative = inhibition in [5] is -2.5% (inactive). In addition, in [7], the molecule was classed as inactive. The Potency result in assay [8], in assay [9] and in assay [11] was “inactive” each time. The values for the max response in assay [10] (setting [14]) and in assay [10] (setting [15]) were 20% and 28%, respectively.

For the molecule `N#Cc1cccc(NC(=O)N2CC[C@@]3(CCCNC3)C2)c1`, the Potency in assay [1] was > 11.4 µM (inactive); in assay [6] it was > 46 µM (inactive). The activity change, negative = inhibition is 9.42% (inactive) in [2], 9.18% (inactive) in assay [4] and 1.94% (inactive) in assay [10]. Also, the Potency result in assay [3], in assay [8], in assay [9] and in assay [11] was “inactive” in each case. Besides, in assay [5], the activity, negative = inhibition was -4.17% (inactive). The result in assay [7] was inactive. Besides, the results for the max response in assay [10] (setting [14]) and in [10] (setting [15]) were -6.65% and -1.99%, respectively.

`Cc1noc(C)c1C(=O)N1CCC2(CCCN(Cc3nccs3)C2)CC1`: the Potency in [1] was > 11.4 µM (inactive); in assay [6], > 46 µM (inactive). In addition, the figures for the activity change, negative = inhibition in assay [2], in [4] and in [10] were -7.07% (inactive), -16.6% (inactive) and 5.37% (inactive), respectively. The Potency result in assay [3], in assay [8], in [9] and in assay [11] was “inactive” in each case. Also, in assay [5], the activity, negative = inhibition was -1.5% (inactive). In addition, the molecule was classed as inactive in assay [7]. The max response in [10] (setting [14]) was 14.6%; in assay [10] (setting [15]), 22.3%.

Regarding `COc1ccc(NC(=O)N2CC[C@@]3(CCCN(C(=O)c4cccn4C)C3)C2)cc1`, the Potency is > 11.4 µM (inactive) in [1] and > 46 µM (inactive) in [6]. Further, the activity change, negative = inhibition in assay [2] is -0.362% (inactive); in assay [4], 4.79% (inactive); in [10] it was 2.71% (inactive). In addition, the Potency result in assay [3], in assay [8], in [9] and in [11] was “inactive” in each case. For the same molecule, in [5], the activity, negative = inhibition is 8.48% (inactive). Moreover, the result in [7] was inactive. For the same molecule, the results for the max response in assay [10] (setting [14]) and in assay [10] (setting [15]) were 12% and 14.4%, respectively.

`O=C(c1ccncc1)N1CCC[C@@]2(CCN(c3ncccn3)C2)C1`: the Potency was > 11.4 µM (inactive) in [1] and > 46 µM (inactive) in [6]. In addition, the values for the activity change, negative = inhibition in assay [2], in assay [4] and in assay [10] were 2.24% (inactive), 20.3% (inactive) and 3.78% (inactive), respectively. Also, the Potency entry in assay [3], in assay [8], in [9] and in assay [11] was “inactive” throughout. For the same molecule, the activity, negative = inhibition in assay [5] is 1.34% (inactive). In addition, the molecule was called inactive in assay [7]. Besides, the max response was found to be 21.2% in assay [10] (setting [14]) and 24.4% in assay [10] (setting [15]).

In the case of `O=C(c1cnccn1)N1CCC2(CCCN(c3ccccc3)C2)CC1`, the Potency was > 11.4 µM (inactive) in assay [1], > 46 µM (inactive) in [6], 1.58 µM (active) in assay [12] and 0.501 µM (active) in [13]. Further, the activity change, negative = inhibition was 13.8% (inactive) in assay [2], 5.12% (inactive) in assay [4] and 4.73% (inactive) in [10]. For the same molecule, the Potency entry in [3], in assay [8], in assay [9] and in assay [11] was “inactive” each time. Further, the activity, negative = inhibition in assay [5] is -11.6% (inactive). Moreover, the outcome in [7] was inactive. The max response came out at 21.1% in assay [10] (setting [14]) and 29.2% in [10] (setting [15]).

The values are drawn from PubChem BioAssay (NCATS).
